Out of some 69,000 compounds screened, about 8,600 (12%) showed an effect of 50% or more. The entries come from a sample that favours strong results as a whole.

The subject of this assay is Plasmodium berghei. The assay can be described thus: Screen against P. berghei liver stage (PbLuc), transformed with Luciferase, at 10uM. In kind it is functional, HepG2. As to conditions: tested at 10 uM.
Turning to `Cc1cccc(C)c1NC(=O)CN(C)C(C)c1nc(C(C)(C)C)no1` (centres undefined), the INHIBITION is given as 34.6%.

Consider `Cn1ccnc1C(O)c1ccccc1N1CCN(Cc2cccs2)CC1` (centres undefined), for which the INHIBITION was 15.605%.

As for `Cc1cc(C(F)(F)F)n2nc(C3CCCN(S(C)(=O)=O)C3)cc2n1` (centres undefined), the INHIBITION amounted to 26.475%.

With `Cc1ccc(CN2CCC3(CC2)CN(c2cnn(C)c2)C(=O)CO3)o1`, the INHIBITION was -2.17%.

For `CCc1csc(CNc2nc3c(s2)c(C)nn3C)n1`, the INHIBITION is 65.7%.

As for `COc1cccc(CN(Cc2ncc[nH]2)Cc2ccco2)c1`, the INHIBITION is listed as 28.3%.

Turning to `COCCn1cc(CCC(=O)Nc2c(C)nn(C)c2C)c2ccccc21`, the INHIBITION turned out to be 39.4%.

Take `Cc1cc(=O)[nH]c(-n2nc(C)c(CCC(=O)NCC(C)C)c2C)n1`: the INHIBITION was 11.3%.

Turning to `COc1ncccc1CN1CCn2c(Cn3cncn3)cnc2C1`, the INHIBITION turned out to be 7.96%.

For the molecule `COc1ccccc1CN1C[C@@H]2CN(C(C)=O)CCO[C@@H]2C1`, the INHIBITION was found to be 0.453%.

`CC(C)(C)n1ncc2c1NC(=O)CC2c1cccc(F)c1` (centres undefined): the INHIBITION is reported as 89.4%.

With `CN(Cc1cn2c(n1)CN(C(=O)C1CCOCC1)CC2)Cc1ccco1`, the INHIBITION is on record as -8.94%.

For the molecule `Cc1ccc2cc(C(=O)N3CCCC3Cn3cccn3)[nH]c2c1` (centres undefined), the INHIBITION is recorded as -167%.

Regarding `Cc1cc(=O)n2nc(Oc3cccc(I)c3)sc2n1`, the INHIBITION stood at 35.7%.

Regarding `CCCc1ccc(S(=O)(=O)NC(=O)CCC2CCCO2)cc1` (centres undefined), the INHIBITION was 4.71%.

For `COCCn1nc(C(=O)N2CCOCC2C)ccc1=O` (centres undefined), the INHIBITION is 47.6%.

In the case of `Cc1ccccc1S(=O)(=O)N(C)[C@@H]1CC[C@@H](n2ccnc2C)[C@@H]1O`, the INHIBITION was found to be 38.15%.

As to `COCCN1C(=O)CO[C@H]2CN(CCCc3ccccc3)C[C@H]21`, the INHIBITION amounted to 51.9%.

As to `O=C(NCc1cc2ccccc2[nH]1)C1CCCN(C(=O)N2CCCC2)C1` (centres undefined), the INHIBITION is recorded as 3.87%.

With `CC(C)c1nnsc1CNC(=O)C1CCN(C(=O)C2CCCC2)CC1`, the INHIBITION is listed as 41.6%.

As to `O=C1CCCC2=Nc3nonc3NC(c3ccccc3Cl)C12` (centres undefined), the INHIBITION was 12.3%.

On to `O=C(c1c[nH]c(=O)[nH]1)N1CCc2ccccc21`, for which the INHIBITION was 90.7%.

For the molecule `Cc1nc(CN2CCCC(N(C)CCc3ccncc3)C2)no1` (centres undefined), the INHIBITION was determined as 25.7%.

With `CCCc1nc(NCCCOC)c2c(n1)c(C)nn2CC`, the INHIBITION was found to be 29.18%.

For the molecule `Cc1ccc(N2CC[C@H]3O[C@H](C(=O)N4CCCCO4)CC[C@H]32)nn1`, the INHIBITION is recorded as 46.4%.

Regarding `CC(=O)Nc1ccc(CNC(C)c2c(C)nn(C)c2C)cc1` (centres undefined), the INHIBITION stood at -42.1%.

As for `OC1CCN(c2ccnc3c(F)cc(Br)cc23)CC1`, the INHIBITION is recorded as 16.6%.

Turning to `CS(=O)(=O)NCc1nnc2n1CCN(Cc1ccccn1)C2`, the INHIBITION is reported as 36.9%.

Consider `COc1ccccc1N1CC(NC(=O)Cn2cc(C)nn2)CC1=O` (centres undefined), for which the INHIBITION worked out at -71.7%.

With `Cc1nn(C)c(N(C)C)c1CNC(C)c1cccc(OC(C)C)c1` (centres undefined), the INHIBITION is reported as 27.4%.

Turning to `COCCN(CC1CC1)c1nc(CCN)nc2ccccc12`, the INHIBITION is reported as 16.2%.

As for `Cc1cc(-c2cnc(NC3CCCC3)nc2-c2ccoc2C)on1`, the INHIBITION is 78.5%.

Consider `CC(C)c1nc(CNC2CCCN(c3cccnn3)C2)no1` (centres undefined), for which the INHIBITION turned out to be 78.2%.

Regarding `Cn1cnc2c(-c3ccccc3)nc(C3CCNCC3)cc21`, the INHIBITION worked out at 38.5%.

As to `NC(=O)Cn1cc(NC(=O)N2CCN(c3ccccc3)CC2)cn1`, the INHIBITION was -65.7%.

As for `CN(C)c1cc2c(nn1)CCN(C(=O)C1Cc3ccccc3O1)C2` (centres undefined), the INHIBITION was determined as 56.4%.

With `CC(C)(C(=O)NCC(=O)N1CCCC1)c1ccccc1F`, the INHIBITION is given as -36.4%.

As to `CC1CN(C)c2ccccc2CN1C(=O)c1cc[nH]c(=O)c1` (centres undefined), the INHIBITION is -18.3%.

Turning to `CN1CCCc2cc(CNC(=O)c3cccnc3O)ccc21`, the INHIBITION was -18.8%.

Consider `CCNC(=O)CNC(=O)c1nc(C2CC2)n(-c2ccccc2Cl)n1`, for which the INHIBITION is on record as -37.6%.

Regarding `CCC(CC)NCC(C)Oc1cccnc1` (centres undefined), the INHIBITION is listed as 54.6%.

Regarding `COCCC1(C(=O)O)CCCN(C(=O)c2cc(F)ccc2OC)C1` (centres undefined), the INHIBITION stood at 79.7%.

Turning to `CCCN1CCC(NC(=O)c2ccc(F)cc2I)CC1`, the INHIBITION was 46.8%.

Consider `COc1cccc(C2CC(=O)Nc3nc(N4CCCCC4)sc32)c1OC` (centres undefined), for which the INHIBITION is given as 19.3%.

`COc1ccc(CNC(=O)NCc2nc(C)c(C)s2)cn1`: the INHIBITION was found to be 48.5%.

In the case of `O=S(=O)(Cc1ccccc1)c1nnc(N2CCCC2)s1`, the INHIBITION came out at 53.8%.

As to `COCCN1CCC2(COCCN(C(=O)Cc3cccs3)C2)C1` (centres undefined), the INHIBITION is on record as -58.7%.

Take `CCOc1cc(C)nc(N2CCN(C(=O)c3ccncc3)CC2)n1`: the INHIBITION was 33.8%.

Consider `Cc1csc(N2CCCN(C(=O)Cc3ccc(C)s3)CC2)n1`, for which the INHIBITION is listed as 69.8%.

Turning to `Cc1ccc(-c2cnnc(N3CCCC3c3nonc3C)n2)o1` (centres undefined), the INHIBITION is 5.67%.

Take `Cc1nc(CN)cc(N2CCC(O)(c3ccc(Cl)cc3)CC2)n1`: the INHIBITION is on record as 3.82%.

Regarding `CNc1cc(C2CN(Cc3scnc3C)CCO2)nc(C)n1` (centres undefined), the INHIBITION is reported as -26.2%.

Consider `Cc1nc(C(C)C)ncc1C(=O)N1CCCC(N2CCCC2)C1` (centres undefined), for which the INHIBITION came out at 26.8%.

Take `O=C1CN(Cc2ccc3ccccc3n2)CCN1C1CCCC1`: the INHIBITION was 36%.

As to `CCc1ccccc1CN1CCC(N2CCCC2=O)CC1`, the INHIBITION was determined as -0.87%.

Turning to `Cc1cc(NC(=O)NCc2cccnc2OC(C)C)no1`, the INHIBITION is on record as 31.2%.

Take `Cc1cccc(CN2CCC3(CC2)COC(COCC2CC2)C3)n1` (centres undefined): the INHIBITION is listed as 43%.

Turning to `Cc1ccc(O)c(C(=O)N2C[C@@H](C(=O)O)[C@H](c3ccccc3)C2)c1`, the INHIBITION was 19.4%.

Take `Cc1cc(C)c2cc(CNCCCN3CCOCC3)c(=O)[nH]c2c1`: the INHIBITION is listed as 3.91%.

On to `CSc1ccc(-n2nnc(C(=O)O)c2-c2ccccn2)cc1`, for which the INHIBITION is recorded as 36.2%.

In the case of `Cc1ccc(CN(CCCn2ccnc2)Cc2cc(F)ccc2F)s1`, the INHIBITION came out at 88.1%.

`CC(C)NC(=O)C1CN(C(=O)N2CCCC2)CC12CCOCC2` (centres undefined): the INHIBITION is 22.7%.

Consider `CC(C)c1ccc2c(c1)C1(CC(=O)Nc3[nH]ncc31)C(=O)N2C` (centres undefined), for which the INHIBITION amounted to 17.7%.

`CC(C)NC(=O)N1CCCn2cnc(CO)c2C1`: the INHIBITION was -3.77%.

For `Cc1cccc(CN2CCC(N(C)Cc3nnc(C4CC4)n3C)C2)c1` (centres undefined), the INHIBITION worked out at 38.5%.

Take `Cc1cnn(CCCNC(=O)NC(C)C(=O)Nc2ccccc2)c1` (centres undefined): the INHIBITION was determined as 68.8%.

Take `Cc1cc(NCc2cc3n(n2)CCCN(C(=O)C2CCC2)C3)nc(N)n1`: the INHIBITION amounted to 80.2%.

In the case of `COc1ncccc1CNc1snc(Cl)c1C#N`, the INHIBITION was 54.3%.

In the case of `c1cnc2[nH]c(C3CCCC3)c(CN3CCOCC3)c2c1`, the INHIBITION stood at 33.7%.

Source of the values: ChEMBL document CHEMBL4513216, “Probing the Open Global Health Chemical Diversity Library for Multistage-Active Starting Points for Next-Generation Antimalarials” (ACS Infect Dis, 2020).
